High-throughput results as filed in PubChem BioAssay.
Rab9 prom act = Rab9 promoter activation. Huh7 Rab9 promoter-luciferase reporter, luminescence, 24 h. Potency, µM (highest dose often 9.22 µM), for the others: top-dose activation, negative = inhibition, most hits filed as activators. actives 2.8% (n = 320,000); further: % of control where 0% means no effect; nearly all actives have a fitted effect of over 60% in size
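Cells were plated at 1500 per well in reduced-serum medium with 10% FBS and left 2 h. Compound in DMSO was then added for 24 h at 37 °C. Reporter signal was read by luminescence after 10 min with luciferase detection reagent.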
NPC1 promoter act = activators of NPC1 promoter | Huh7 NPC1 promoter luciferase reporter, 24 h | Potency, µM (titrated, usually from 9.22 µM), for the others: at the highest dose activation, hits mostly activators | actives 2.4% (n = 320,000); further: % of control where 0% means no effect; nearly all actives have a fitted effect of over 60% in size
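Cells: Huh7 expressing luciferase under the NPC1 promoter, 1500/well. Seeded 2 h, compound added, incubated 24 h at 37 °C. Luciferase reagent, 10 min ambient, then luminescence.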
FLuc modulator = inhibits or activates purified firefly luciferase, miR-21 counter-screen; Potency, µM (series often up to 57.5 µM), for the others: top-dose activity change, negative = inhibition, actives largely listed as inhibitors; AID 588342; P08659; actives 6.9% (n = 360,000); purified FLuc, Km substrates, luminescence inhibition;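 further: plate controls were vehicle for no effect and reference inhibitor for full effect; nearly all actives have a fitted effect of over 55% in size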
Target sequence (P08659 whole entry, looked up): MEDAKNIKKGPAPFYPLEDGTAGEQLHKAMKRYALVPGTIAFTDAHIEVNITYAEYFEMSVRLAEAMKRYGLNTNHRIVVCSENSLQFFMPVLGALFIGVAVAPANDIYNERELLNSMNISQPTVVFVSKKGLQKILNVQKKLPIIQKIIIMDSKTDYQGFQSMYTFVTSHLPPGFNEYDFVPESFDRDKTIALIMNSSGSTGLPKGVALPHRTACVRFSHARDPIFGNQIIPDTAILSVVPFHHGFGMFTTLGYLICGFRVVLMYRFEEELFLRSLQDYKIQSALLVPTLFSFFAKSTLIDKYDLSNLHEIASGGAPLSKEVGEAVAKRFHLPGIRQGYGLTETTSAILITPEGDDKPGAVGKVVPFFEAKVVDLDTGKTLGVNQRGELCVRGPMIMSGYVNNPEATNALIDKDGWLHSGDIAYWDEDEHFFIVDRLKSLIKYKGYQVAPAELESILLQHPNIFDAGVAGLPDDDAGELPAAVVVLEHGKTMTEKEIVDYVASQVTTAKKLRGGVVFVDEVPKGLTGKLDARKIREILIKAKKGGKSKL
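Purified P. pyralis luciferase (10nM final) with 10uM D-luciferin and 10uM ATP (Km levels) in 50mM Tris acetate pH 7.5, 10mM Mg acetate, 0.01% Tween-20, 0.05% BSA; qHTS 6-point titration, ~60 µM downward; luminescence read.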
ELG1 DNA repair = ELG1-dependent DNA repair inhibition | HEK293T ELG1-luciferase reporter, luminescence, 16 h; DNA damage induced by 5-fluorouridine | Potency, µM (doses to about 46.1 µM), inactives show at the top dose activity change, negative = inhibition, most hits filed as inhibitors | actives 2.3% (n = 330,000) | AID 504467; further: on the % scale 0 is the no-effect control and ±100 the full control effect; nearly all actives have a fitted effect of over 55% in size
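Cells (2,000 per well) received 5-fluorouridine plus test compound or DMSO and were incubated 16 hr at 37 °C, 5% CO2. Luciferase activity was read by luminescence 30 min after ONE-Glo addition; signal suppression marked inhibition of damage-induced ELG1 function.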
SMN2 splice enh = enhancers of SMN2 splice variant expression; HEK293 SMN2-luciferase splicing reporter, luminescence, 30-36 h; Potency, µM (doses to about 46.1 µM), for inactives: at the highest dose activity change, positive = activation, actives largely listed as activators; actives 2.8% (n = 210,000); further: % of control where 0% means no effect; nearly all actives have a fitted effect of over 55% in size
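qHTS luciferase splicing reporter: luminescence rises when SMN2 exon 7 is included in transfected HEK293 cells. Compound exposure lasted 30-36 h at 37C, with 4.5 mM final sodium butyrate as control, followed by a ONE-Glo read.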
ELG1 genotoxic = inducers of genotoxicity in HEK293T ELG1-luciferase cells | HEK293T ELG1-luciferase reporter, luminescence, 16 h | Potency, µM (series often up to 46 µM), inactives show at the highest dose activity change, positive = activation, usual class: activators | actives 1.3% (n = 330,000); further: % of control where 0% means no effect; nearly all actives have a fitted effect of over 60% in size
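Genotoxic stress is detected as increased luminescence from luciferase-tagged ELG1 in HEK293T cells, measured with ONE-Glo after a 16 hr treatment at 37 °C.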
* hit, by the source's call; [ ] = dose if it differs, or a comment. In the library only some 9.4% were active in any assay of this set; here they are far more common. The call rests on the fitted dose curve; in most records, active means well fitted curve in the direction sought with a large enough effect; inconclusive means small, poorly fitted or top-dose-only effect, or another doubt; inactive means no such curve, though single readings can be large; an effect the other way counts as inactive or inconclusive. Potency means the concentration at half of the fitted maximal effect.

Screening Cc1ccc(S(=O)(=O)CCc2ccccn2)cc1 returned Rab9 prom act -0.7%, NPC1 promoter act -0.3%, FLuc modulator 0.1%, ELG1 DNA repair 16.2%, SMN2 splice enh 17.8% and ELG1 genotoxic 1.1%.
For CC(C)(C)C1CCc2[nH]c3ccccc3c(=O)c2C1 (stereo not drawn) the results were Rab9 prom act 9.8%, NPC1 promoter act 20.4%, FLuc modulator 6.01µM*, ELG1 DNA repair inconclusive, SMN2 splice enh -6.1% and ELG1 genotoxic inconclusive.
`CCOC(=O)Cn1nc(N2CCN(c3ccc(F)cc3)CC2)ccc1=O` gave FLuc modulator 0.5% and SMN2 splice enh -3.9%.
`NC(=O)C1CCN(c2nc(-c3ccccc3Cl)cs2)CC1` gave FLuc modulator -11.4%.
Screening COc1cccc(/C=C/c2nc(C#N)c(N3CCN(C)CC3)o2)c1 returned FLuc modulator 1.2% and SMN2 splice enh -5.0%.
`O=C(Cn1c(/C=C/c2ccccc2)nc2ccccc21)Nc1ccc(F)cc1` gave Rab9 prom act inconclusive, NPC1 promoter act 21.4%, FLuc modulator 4.78µM*, ELG1 DNA repair inconclusive, SMN2 splice enh inconclusive and ELG1 genotoxic inconclusive.
For COc1cc(/C=N/N=C(\N)c2nonc2N)ccc1O the results were Rab9 prom act 20.4%, NPC1 promoter act 11.8%, FLuc modulator 21.3µM*, ELG1 DNA repair inconclusive, SMN2 splice enh 17.3% and ELG1 genotoxic inconclusive.
CCOC(=O)N1CCN(C(=O)c2cnn(-c3cccc(F)c3)c2-n2cccc2)CC1 was read as FLuc modulator 3.5%.
Screening COc1ccc2nc(NC(=O)CSc3n[nH]c(N)n3)sc2c1 returned Rab9 prom act inconclusive, NPC1 promoter act inconclusive, FLuc modulator 9.53µM*, ELG1 DNA repair inconclusive and ELG1 genotoxic 14.6µM*.
O=C(CSc1nc2nn(-c3ccccc3)c(=O)c-2c2n1CCCCC2)c1ccc(O)c(O)c1 was read as Rab9 prom act -0.4%, NPC1 promoter act -1.7%, FLuc modulator -2.1%, ELG1 DNA repair 18.3µM* and ELG1 genotoxic 4.6%.
For O=C(NC(=O)c1ccccc1)Nc1ccccc1 the results were Rab9 prom act 0.631µM*, NPC1 promoter act 0.447µM*, FLuc modulator inconclusive, ELG1 DNA repair inconclusive and ELG1 genotoxic inconclusive.
Cc1ccc(-c2nc(C(Cl)Cl)c3ccccc3n2)cc1 was read as Rab9 prom act -40.7%, NPC1 promoter act -36.5%, FLuc modulator 13.5µM*, ELG1 DNA repair 23.1µM* and ELG1 genotoxic 17.6%.
Screening Cc1ccccc1NC(=O)c1cnn(-c2ccccc2)c1C returned Rab9 prom act inconclusive, NPC1 promoter act inconclusive, FLuc modulator 13.5µM*, ELG1 DNA repair inconclusive and ELG1 genotoxic 3.7%.
CC1CCN(S(=O)(=O)c2ccc3c(c2)N(CC(=O)N(C)Cc2ccccc2)C(=O)CO3)CC1 was read as FLuc modulator 7.0%.
COC(=O)C(C)Oc1ccc(-c2nccc(-c3ccccn3)n2)cc1 (stereo not drawn) was read as Rab9 prom act 8.8%, NPC1 promoter act 13.5%, FLuc modulator 19µM*, ELG1 DNA repair 15.5% and ELG1 genotoxic 1.1%.
`Cc1ccccc1OCCCCn1c(CCNC(=O)C(C)(C)C)nc2ccccc21` gave FLuc modulator -8.2% and SMN2 splice enh -24.7%.
O=C(Nc1ccccc1)Nc1ccc2ocnc2c1 was read as Rab9 prom act 1.26µM*, NPC1 promoter act inconclusive, FLuc modulator 10.7µM*, ELG1 DNA repair inconclusive, SMN2 splice enh inconclusive and ELG1 genotoxic 13.4%.
